# HCMV antiviral: blocks human cytomegalovirus replication; HFF cells, HCMV-luciferase reporter, 72 h; hits give low values; activity change, negative = inhibition, % at 57.5 µM; hit rate 4.5% among 410,000; AID 1259415; in the data active = activity change below about -60%; inconclusive = no clear call, values can overlap the other calls; inactive = above about -39%
#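 Luciferase read-out from HCMV-luciferase-infected HFFs (MOI 1 PFU/cell) 72 h post infection at 37C; compounds added after 16 h cell attachment; activity normalized between buffer-only basal and Salinomycin (10uM) inhibitor controls.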
# FMDV inh: antivirals against foot and mouth disease virus | FMDV antiviral cell-based qHTS | Potency, µM (highest dose often 57.9 µM), without a hit: top-dose activity change, negative = inhibition, most hits filed as inhibitors | hit rate 1.2% among 410,000 | AID 1159524; calls by dose curve; tested in HEK293T cells; note: read-out not given here; potency is the fitted concentration of half-maximal effect; nearly all actives have a fitted effect of over 45% in size
# AmpC detergent: inhibitors of E. coli AmpC beta-lactamase with detergent; P00811; hit rate 0.041% among 370,000; AID 485294; Potency, µM (doses to about 114 µM), inactives show at the highest dose activity change, negative = inhibition, most hits filed as inhibitors; AmpC hydrolysis of nitrocefin, absorbance 480 nm, 0.01% Triton;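 note: potency is the fitted concentration of half-maximal effect; 0% = no-compound wells and -100% = no-enzyme wells; nearly all actives have a fitted effect of over 25% in size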
# Target sequence (P00811 whole entry, looked up): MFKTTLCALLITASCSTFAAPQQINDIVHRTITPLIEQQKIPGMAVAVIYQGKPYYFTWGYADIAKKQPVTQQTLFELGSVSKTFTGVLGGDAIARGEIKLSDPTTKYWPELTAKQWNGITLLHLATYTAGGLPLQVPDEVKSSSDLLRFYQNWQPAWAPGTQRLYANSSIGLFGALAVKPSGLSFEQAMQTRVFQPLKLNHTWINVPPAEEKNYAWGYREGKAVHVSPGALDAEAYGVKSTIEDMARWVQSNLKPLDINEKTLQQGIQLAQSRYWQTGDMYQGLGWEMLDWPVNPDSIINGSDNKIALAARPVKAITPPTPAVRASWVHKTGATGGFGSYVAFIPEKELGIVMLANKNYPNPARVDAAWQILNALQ
#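 AmpC (5.3 nM in the dispensed reagent) in 20 mM phosphate pH 7.0 with 0.01% (detergent screen) or 0.0001% Triton X-100 was preincubated with compounds for 15 min at room temperature. Nitrocefin was then added from an 800 uM solution, and hydrolysis was followed at 480 nm.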
# HCV inh: HCV inhibition; Huh7.5.1 HCVcc-Cre infection, luciferase reporter, 44 h; Potency, µM (titrated, usually from 41.8 µM), for the others: at the highest dose activity change, negative = inhibition, most hits filed as inhibitors; hit rate 3.4% among 340,000; AID 651820; note: potency is the fitted concentration of half-maximal effect
#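 Reporter virus HCVcc-Cre (~0.5 moi) infects cells exposed to compound; seeding density 1,000 cells/well with 4 h settling beforehand. Luminescence, 15 sec read, taken 44 h post-infection following a 15 min RT substrate incubation.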
# AmpC no deterg: blocks E. coli AmpC beta-lactamase in detergent-free assay; P00811; AmpC nitrocefin hydrolysis, absorbance 480 nm, 0.0001% Triton; Potency, µM (titrated, usually from 57.1 µM), for the others: at the highest dose activity change, negative = inhibition, actives largely listed as inhibitors; hit rate 0.52% among 330,000; AID 485341;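 note: potency is the fitted concentration of half-maximal effect; plate controls were no compound for no effect and no enzyme for full effect; nearly all actives have a fitted effect of over 20% in size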
#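 AmpC (5.3 nM in the dispensed reagent) in 20 mM phosphate pH 7.0 with 0.01% (detergent screen) or 0.0001% Triton X-100 was preincubated with compounds for 15 min at room temperature. Nitrocefin was then added from an 800 uM solution, and hydrolysis was followed at 480 nm.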
# An asterisk follows results filed as active; ? = inconclusive; / = no result shown; [ ] = another dose, or the depositor's remark. Compounds with a hit are over-represented: about 7.3% of the library has one in this group of screens. Unless noted, calls come from the whole dose curve; as a rule, active = well fitted curve in the direction sought with a large enough effect; inconclusive = small, poorly fitted or top-dose-only effect, or another doubt; inactive = no such curve, though single readings can be large; an effect the other way counts as inactive or inconclusive. Unless noted, % is set by controls: 0 for no effect and ±100 for the full control effect.
SMILES,HCMV antiviral,FMDV inh,AmpC detergent,HCV inh,AmpC no deterg
COc1ccc(NC(=O)N(C)C[C@H]2OCCCC[C@H](C)Oc3ccc(NC(=O)Nc4cccc5ccccc45)cc3C(=O)N([C@@H](C)CO)C[C@H]2C)cc1,0,/,/,/,/
Cc1ccc(S(=O)(=O)N2CCCC2=O)c(C)c1N(C)S(C)(=O)=O,6,-13%,-1%,-4%,-13%
C#CCCC[C@@H]1OC(=O)CNC(=O)C([C@@H](C)CC)NC(=O)[C@@H]2CCCN2C(=O)C([C@@H](C)CC)OC(=O)[C@H](Cc2ccccc2)N(C)C(=O)[C@H](C(C)C)NC(=O)C1(C)C (stereo partly drawn),?,-24%,/,/,/
COc1cccc(C2C(C(=O)Nc3ccccc3)=C(C)Nc3nnnn32)c1OC (stereo not drawn),-100*,-1%,10%,/,/
O=C(Nc1nc2ccccc2[nH]1)c1ccc(S(=O)(=O)N2CCOCC2)cc1,2,14%,4%,28%,-24%
COc1ccc2c(c1)CCc1c(C(=O)Nc3c(C)nn(Cc4ccccc4C)c3C)noc1-2,-66*,?,-3%,/,/
COc1ccc(Nc2c3c(nc4ccc(NC(=O)c5cc(Cl)ccc5OC)cc24)CCCC3)cc1OC,-108*,32µM*,9%,/,/
CCOC(=O)c1ccc(Nc2nc3ccc(C(=O)c4ccccc4)cc3n3c(C)nnc23)cc1,-18,-10%,1%,/,/
Cc1ccc(S(=O)(=O)Cn2nnnc2CN2CCOCC2)cc1,-25,/,-4%,7%,0%
Cc1c(C(=O)N2CCCC2)oc2c1-c1nn(CC(=O)NCCCOC(C)C)cc1CC2,?,?,2%,6%,87%
COc1cccc(O)c1CN1CCC2(CC1)c1ccccc1[C@@H](NC(=O)c1ccsc1)[C@@H]2OC,/,-7%,/,/,/
O=C(NCc1ccccc1CN1CCCC1)C1CCN(S(=O)(=O)c2ccc(F)c(F)c2)CC1,-101*,-21%,-15%,-10%,1%
O=C1CSc2ccc(S(=O)(=O)NCc3ccccc3Cl)cc2N1,-60*,77%,-7%,-15%,-45%
CC(=O)Oc1ccc(C(=O)OCC(=O)c2c(N)n(C)c(=O)n(C)c2=O)cc1OC(C)=O,-26,-8%,-14%,9%,-4%[11.4 µM]
NC(=O)c1ccccc1NC(=O)NC1CCCCC1,-2,4%,?,13%,-13%
Cc1ccc(-c2cn3cccnc3n2)cc1NC(=O)C(C)(C)Oc1ccc(Cl)cc1,14,-2%,-1%,/,/
Cc1ccc(NC(=O)COc2ccc(C(=O)c3ccccc3)cc2)c(O)c1,-19,-25%,1%,?,16µM*
Cc1cccc(-c2nc3c(c(SCC(=O)N4CCOCC4)n2)Cc2c(CO)cnc(C)c2O3)c1,/,-11%,5%,11µM*,190%
CCOc1cc(CNCCO)cc(Br)c1OCc1ccccc1,?,-8%,2%,10µM*,-12%[2.29 µM]
Cc1ccc(SCc2ccc(C(=O)NCc3ccncc3)cc2)cc1,-78*,/,-2%,-24%,11%
COc1ccc(NC(=O)CSc2ccccc2)cn1,-103*,33%,-13%,-6%,-18%
CCOC(=O)c1c(NC(=O)Cc2ccccc2)sc2c1CCN(C)C2,-20,-1%,-5%,?,48%
COc1cc(C(=O)Nc2ccc3c(c2)CCN3C(C)=O)cc(OC)c1OC,-74*,10%,-9%,-29%,-21%
O=C(O)CC(c1cccc(Cl)c1)n1cccc1 (stereo not drawn),-12,11%,-2%,11µM*,-20%
C[C@H]1CN([C@@H](C)CO)C(=O)CCCn2nncc2CO[C@H]1CN(C)C(=O)c1ccc(N2CCN(C)CC2)cc1,-18,-16%,/,/,/
SMILES,HCMV antiviral,FMDV inh,AmpC detergent,HCV inh,AmpC no deterg
Cn1c(SCC(=O)Nc2ccc(F)cc2F)nnc1-c1cccnc1,0,16%,?,6%,0.32µM*
Clc1cccc(-c2cc3nc4c(c(NCc5ccco5)n3n2)CCCC4)c1,95,/,?,10µM*,20%
CCOC(=O)C1(Cc2cccc(OC)c2)CCCN(C(=O)CNC(C)=O)C1 (stereo not drawn),125,0%,?,9%,-4%
CCC(=Nc1ccc(OC)cc1OC)c1c(O)n(C)c(=O)n(C)c1=O,-25,32µM*,?,?,102%
O=C1c2cccc3cccc(c23)C(=O)N1CC1CCN(CC(O)COCc2ccc3c(c2)OCO3)CC1 (stereo not drawn),-20,-29%,-4%,10µM*,96%
CCC(C)(C)n1nnnc1C(C(C)C)N(Cc1cccnc1)Cc1ccco1 (stereo not drawn),?,-24%,-1%,-21%,37%
CC(C)Oc1ccc(-c2cc(C(=O)NCCN3CCOCC3)c3ccccc3n2)cc1,95,11%,-7%,10µM*,198%
O=C(NCC12CC3CC(CC(C3)C1)C2)c1cc2nc(-c3ccc(Cl)cc3)cc(C(F)(F)F)n2n1,12,-6%,-2%,/,/
CC(=O)Nc1c(Cl)cc2c(c1Cl)Cc1ccccc1-2,-10,24%,/,?,/
OC(CNCC1COc2ccccc2O1)COc1ccc(Cl)cc1 (stereo not drawn),11,-20%,0%,-3%,36%
Cc1ccc2c(c1)C(c1ccc(F)cc1)N(C(=O)C(C)C)CC(=O)N2 (stereo not drawn),-105*,8.9µM*,4%,/,/
COc1ccc(-c2csc(NC(=O)CS(=O)(=O)c3ccccc3)n2)cc1OC,-38,?,/,/,/
COc1ccc(-c2cn3cccnc3n2)cc1NC(=O)c1c(F)cccc1F,-28,16%,1%,/,/
CC(=O)[C@@H]1[C@@H](C)N(Cc2ccccc2)C(=O)N[C@H]1c1cccc(C(F)(F)F)c1,-29,-16%,2%,?,-3%
COc1cccc(CNC(=S)Nc2ccc3c(c2)c(=O)n(C)n3Cc2ccc(F)cc2)c1,?,-12%,/,/,/
O=C(CCCCCn1c(=O)c2sccc2n(Cc2ccc(Cl)cc2)c1=O)NCc1ccc2c(c1)OCO2,-19,-2%,23%,/,/
CC(C)c1cccc(-c2csc(C(C)(O)c3ccc(F)c(F)c3)n2)c1 (stereo not drawn),-77*,1%,/,/,/
COc1ccc(NC(=O)COc2ccc(-c3nn(C)c(=O)c4ccccc34)cc2)cc1,3,-14%,5%,-23%,-14%
CCCCCNC(=O)c1cc(S(=O)(=O)N2CCCCC2)ccc1F,-105*,1%,-13%,-1%,-15%
O=S(=O)(c1ccccc1)N1CCC(c2noc3ccccc23)CC1,-13,/,/,/,/
